According to PubChem BioAssay AID687001 (Broad Institute, 2013):
Potency and affinity values are given separately. Calls of active or inactive are those of the source.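 The calls were made as follows: active = signal-lowering compounds whose fitted half-maximal concentration is at or below twice the top tested dose in every run; inconclusive = runs disagree, flat 30 to 70% inhibition, or poor curve fit; inactive = the rest.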

Biological target: Protein S100-A4 (Homo sapiens) (UniProt P26447)
Assay: S100A4-myosin IIA binding inhibitor potency, dose response, biochemical, fluorescence polarization, cherry-picked hits (AID 687001);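 also: 0% = DMSO neutral control wells and -100% = TFP positive control wells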
Details: FP, S100A4/TAMRA-myosin IIA peptide binding; series mostly up to 11 µM; activity change, negative = inhibition: at the top concentration

Protein S100-A4 (Homo sapiens), sequence (P26447 whole entry, looked up): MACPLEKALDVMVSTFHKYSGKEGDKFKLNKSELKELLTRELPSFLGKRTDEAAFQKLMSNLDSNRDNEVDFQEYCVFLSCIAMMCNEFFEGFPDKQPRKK

Activity change, negative = inhibition, inactive:
Cc1ccccc1CN1CCC(n2nccc2NC(=O)CCOc2ccccc2)CC1 2.69%
CCC(Sc1nc2ccncc2[nH]1)C(=O)Nc1ccc(C)c(Cl)c1 (stereo unspecified) -0.285%
Cc1ccc(S(=O)(=O)NCC[C@@H]2CC[C@H](NC(=O)Nc3cccc(F)c3)[C@@H](CO)O2)cc1 0.251%
Cc1cccc(S(=O)(=O)N2C[C@@H]3[C@H](c4ccccc42)[C@H](CO)N3CC2CCOCC2)c1 -4.19%
Cc1ccc(C(=O)N2CCCC(CCC(=O)N3CCN(c4ccccn4)CC3)C2)cc1 (stereo unspecified) 3.63%
Cc1cc2cc(CNC(=O)Nc3cccc(Cl)c3)ccc2n1C -16.4%
CN1CCc2c(sc(NC(=O)C3COc4ccccc4O3)c2C(N)=O)C1 (stereo unspecified) -9.86%
CC(C)=CC(=O)O[C@@H]1Cc2cc3ccc(=O)oc3cc2OC1(C)C -0.654%
COc1cccc(C2c3[nH]c4ccccc4c3C[C@H]3C(=O)N(C)CC(=O)N23)c1 (stereo partly specified) -3.55%
C[C@H](CO)N1C[C@H](C)[C@H](CN(C)C)Oc2cc(C3=CCCC3)ccc2S1(=O)=O 3.56%
Cc1cc(=O)n2nc(N3CCC(C(=O)NCc4ccccc4)CC3)sc2n1 13.9%
COc1cc2cc(-c3ccc(O)cc3O)nc(C)c2cc1OC -6.81%
Cc1ccc(CNS(=O)(=O)c2ccc(C)s2)cc1 0.881%
Cc1noc(C)c1S(=O)(=O)N(C)C[C@H]1Oc2ccc(N(C)C)cc2CC(=O)N([C@H](C)CO)C[C@H]1C -3.08% [at 10 µM]
Cc1ccc(CN2C(=O)CSc3ccc(C(=O)NC4CC4)cc32)cc1 -4.95%
CC(C)NC(=O)N(C)C[C@@H]1Oc2c(NC(=O)Nc3cccc4ccccc34)cccc2C(=O)N([C@H](C)CO)C[C@H]1C -3.24%
